{"source": "paper PMC11006913", "assay_in_all_cases": "PBM; 200 nM protein, PBS", "conditions_in_all_cases": "dsDNA, one strand shown", "key": {"[1]": {"molecular_target": "HOXB4 (Homo sapiens, UniProt P17483 148-234)", "sequence (P17483 148-234)": "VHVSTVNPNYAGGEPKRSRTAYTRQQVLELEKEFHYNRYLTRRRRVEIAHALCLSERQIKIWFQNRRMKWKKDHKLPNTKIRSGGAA"}, "[2]": {"molecular_target": "HOXB9 (Homo sapiens, UniProt P17482 171-250, T197M)", "sequence (P17482 171-250 T197M)": "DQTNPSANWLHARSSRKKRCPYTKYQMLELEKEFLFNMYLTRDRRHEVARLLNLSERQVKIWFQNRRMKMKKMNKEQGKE"}, "[3]": {"molecular_target": "HOXC9 (Homo sapiens, UniProt P31274 178-260, K195R)", "sequence (P31274 178-260 K195R)": "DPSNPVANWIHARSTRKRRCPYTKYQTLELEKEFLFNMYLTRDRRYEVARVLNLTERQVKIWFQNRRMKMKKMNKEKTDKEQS"}, "[4]": {"molecular_target": "HOXA7 (Homo sapiens, UniProt P31268 116-202)", "sequence (P31268 116-202)": "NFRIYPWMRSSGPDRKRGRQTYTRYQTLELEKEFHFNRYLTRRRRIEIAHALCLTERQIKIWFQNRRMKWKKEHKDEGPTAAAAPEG"}, "[5]": {"molecular_target": "T1, PAX4 (Homo sapiens, UniProt O43316 9-242, R200K)", "T1 sequence": "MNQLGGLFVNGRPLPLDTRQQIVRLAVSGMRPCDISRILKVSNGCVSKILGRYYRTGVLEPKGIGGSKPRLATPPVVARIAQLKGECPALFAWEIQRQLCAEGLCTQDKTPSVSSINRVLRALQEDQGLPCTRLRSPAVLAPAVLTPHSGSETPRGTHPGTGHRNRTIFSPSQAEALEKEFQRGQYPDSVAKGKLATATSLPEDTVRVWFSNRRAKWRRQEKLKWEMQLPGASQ"}, "[6]": {"molecular_target": "HOXB6 (Homo sapiens, UniProt P17509 132-218, K202E)", "sequence (P17509 132-218 K202E)": "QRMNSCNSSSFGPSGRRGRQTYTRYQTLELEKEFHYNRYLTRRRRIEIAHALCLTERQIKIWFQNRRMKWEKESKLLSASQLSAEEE"}, "[7]": {"molecular_target": "HOXB4 (Homo sapiens, UniProt P17483 148-234, V174I)", "sequence (P17483 148-234 V174I)": "as the sequence (P17483 148-234) above, with V27I counted along it"}, "[8]": {"molecular_target": "ALX3 (Homo sapiens, UniProt O95076 139-225, N203Q)", "sequence (O95076 139-225 N203Q)": "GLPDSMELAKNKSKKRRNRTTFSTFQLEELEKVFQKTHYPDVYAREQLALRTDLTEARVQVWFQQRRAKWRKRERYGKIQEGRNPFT"}, "[9]": {"molecular_target": "HOXD13 (Homo sapiens, UniProt P35453 263-343, T313R)", "sequence (P35453 263-343 T313R)": "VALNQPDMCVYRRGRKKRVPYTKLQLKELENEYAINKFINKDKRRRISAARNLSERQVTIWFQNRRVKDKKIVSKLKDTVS"}, "[10]": {"molecular_target": "T2, PAX4 (Homo sapiens, UniProt O43316 9-242, R200Q)", "T2 sequence": "T1 sequence with K192Q"}, "[11]": {"molecular_target": "HOXC9 (Homo sapiens, UniProt P31274 178-260, R193K)", "sequence (P31274 178-260 R193K)": "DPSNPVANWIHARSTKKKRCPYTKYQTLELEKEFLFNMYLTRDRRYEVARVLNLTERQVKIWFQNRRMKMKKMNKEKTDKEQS"}, "[12]": {"molecular_target": "HOXD13 (Homo sapiens, UniProt P35453 263-343)", "sequence (P35453 263-343)": "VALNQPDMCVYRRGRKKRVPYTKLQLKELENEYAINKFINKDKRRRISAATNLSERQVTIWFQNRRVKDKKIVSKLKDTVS"}, "[13]": {"molecular_target": "T3, PAX4 (Homo sapiens, UniProt O43316 9-242, F177Y)", "T3 sequence": "T1 sequence with F169Y, K192R"}, "[14]": {"molecular_target": "HOXD13 (Homo sapiens, UniProt P35453 263-343, T313A)", "sequence (P35453 263-343 T313A)": "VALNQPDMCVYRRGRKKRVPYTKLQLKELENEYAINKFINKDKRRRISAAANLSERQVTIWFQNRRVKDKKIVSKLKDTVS"}, "[15]": {"molecular_target": "HOXC9 (Homo sapiens, UniProt P31274 178-260, R222W)", "sequence (P31274 178-260 R222W)": "as the sequence (P31274 178-260 R193K) above, with K16R, R45W counted along it"}, "[16]": {"molecular_target": "ALX3 (Homo sapiens, UniProt O95076 139-225, L168V)", "sequence (O95076 139-225 L168V)": "as the sequence (O95076 139-225 N203Q) above, with L30V, Q65N counted along it"}, "[17]": {"molecular_target": "HESX1 (Homo sapiens, UniProt Q9UBX0 95-180, F115L)", "sequence (Q9UBX0 95-180 F115L)": "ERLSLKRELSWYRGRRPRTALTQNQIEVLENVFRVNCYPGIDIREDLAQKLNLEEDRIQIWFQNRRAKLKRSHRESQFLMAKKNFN"}, "[18]": {"molecular_target": "T4, PAX4 (Homo sapiens, UniProt O43316 9-242, R227W)", "T4 sequence": "T1 sequence with K192R, R219W"}, "[19]": {"molecular_target": "HOXA7 (Homo sapiens, UniProt P31268 116-202, W177C)", "sequence (P31268 116-202 W177C)": "as the sequence (P31268 116-202) above, with W62C counted along it"}, "[20]": {"molecular_target": "ALX3 (Homo sapiens, UniProt O95076 139-225, N203S)", "sequence (O95076 139-225 N203S)": "as the sequence (O95076 139-225 N203Q) above, with Q65S counted along it"}, "[21]": {"molecular_target": "HOXB6 (Homo sapiens, UniProt P17509 132-218)", "sequence (P17509 132-218)": "as the sequence (P17509 132-218 K202E) above, with E71K counted along it"}, "[22]": {"molecular_target": "T5, VENTX (Homo sapiens, UniProt O95231 78-163, R121Q)", "T5 sequence": "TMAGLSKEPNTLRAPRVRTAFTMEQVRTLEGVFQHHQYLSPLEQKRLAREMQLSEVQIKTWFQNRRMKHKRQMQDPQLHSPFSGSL"}, "[23]": {"molecular_target": "HOXA4 (Homo sapiens, UniProt Q00056 201-287, W262R)", "sequence (Q00056 201-287 W262R)": "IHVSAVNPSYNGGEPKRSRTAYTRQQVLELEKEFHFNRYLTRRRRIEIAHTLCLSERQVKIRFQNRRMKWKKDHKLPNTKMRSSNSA"}, "[24]": {"molecular_target": "T6, VENTX (Homo sapiens, UniProt O95231 78-163)", "T6 sequence": "T5 sequence with Q44R"}, "[25]": {"molecular_target": "T7, VENTX (Homo sapiens, UniProt O95231 78-163, Y115F)", "T7 sequence": "T5 sequence with Y38F, Q44R"}, "[26]": {"molecular_target": "T8, PAX4 (Homo sapiens, UniProt O43316 9-242)", "T8 sequence": "T1 sequence with K192R"}, "[27]": {"molecular_target": "HOXA4 (Homo sapiens, UniProt Q00056 201-287, R217L)", "sequence (Q00056 201-287 R217L)": "as the sequence (Q00056 201-287 W262R) above, with R17L, R62W counted along it"}, "[28]": {"molecular_target": "T9, PAX4 (Homo sapiens, UniProt O43316 9-242, F177V)", "T9 sequence": "T1 sequence with F169V, K192R"}, "[29]": {"molecular_target": "HOXA4 (Homo sapiens, UniProt Q00056 201-287)", "sequence (Q00056 201-287)": "as the sequence (Q00056 201-287 W262R) above, with R62W counted along it"}, "[30]": {"molecular_target": "HOXA4 (Homo sapiens, UniProt Q00056 201-287, W262F)", "sequence (Q00056 201-287 W262F)": "as the sequence (Q00056 201-287 W262R) above, with R62F counted along it"}}, "note": "Changes are numbered by the printed parent chain."}
{"sequence": "TATTAATA", "values": [{"measurement": "binding signal", "setting": "[1]", "value": "12.7 upbm affinity estimate (log intensity, higher = more binding, comparable within an allelic series)"}, {"measurement": "binding signal", "setting": "[2]", "value": "10.1 upbm affinity estimate (log intensity, higher = more binding, comparable within an allelic series)"}, {"measurement": "binding signal", "setting": "[3]", "value": "12.6 upbm affinity estimate (log intensity, higher = more binding, comparable within an allelic series)"}, {"measurement": "binding signal", "setting": "[4]", "value": "11.2 upbm affinity estimate (log intensity, higher = more binding, comparable within an allelic series)"}, {"measurement": "binding signal", "setting": "[5]", "value": "11.7 upbm affinity estimate (log intensity, higher = more binding, comparable within an allelic series)"}, {"measurement": "binding signal", "setting": "[6]", "value": "10 upbm affinity estimate (log intensity, higher = more binding, comparable within an allelic series)"}, {"measurement": "binding signal", "setting": "[7]", "value": "13.3 upbm affinity estimate (log intensity, higher = more binding, comparable within an allelic series)"}, {"measurement": "binding signal", "setting": "[8]", "value": "8.75 upbm affinity estimate (log intensity, higher = more binding, comparable within an allelic series)"}, {"measurement": "binding signal", "setting": "[9]", "value": "10.9 upbm affinity estimate (log intensity, higher = more binding, comparable within an allelic series)"}, {"measurement": "binding signal", "setting": "[10]", "value": "11.9 upbm affinity estimate (log intensity, higher = more binding, comparable within an allelic series)"}, {"measurement": "binding signal", "setting": "[11]", "value": "12.5 upbm affinity estimate (log intensity, higher = more binding, comparable within an allelic series)"}, {"measurement": "binding signal", "setting": "[12]", "value": "11.9 upbm affinity estimate (log intensity, higher = more binding, comparable within an allelic series)"}, {"measurement": "binding signal", "setting": "[13]", "value": "11.1 upbm affinity estimate (log intensity, higher = more binding, comparable within an allelic series)"}, {"measurement": "binding signal", "setting": "[14]", "value": "12 upbm affinity estimate (log intensity, higher = more binding, comparable within an allelic series)"}, {"measurement": "binding signal", "setting": "[15]", "value": "11.1 upbm affinity estimate (log intensity, higher = more binding, comparable within an allelic series)"}, {"measurement": "binding signal", "setting": "[16]", "value": "9.77 upbm affinity estimate (log intensity, higher = more binding, comparable within an allelic series)"}, {"measurement": "binding signal", "setting": "[17]", "value": "8.46 upbm affinity estimate (log intensity, higher = more binding, comparable within an allelic series)"}, {"measurement": "binding signal", "setting": "[18]", "value": "11.2 upbm affinity estimate (log intensity, higher = more binding, comparable within an allelic series)"}, {"measurement": "binding signal", "setting": "[19]", "value": "9.08 upbm affinity estimate (log intensity, higher = more binding, comparable within an allelic series)"}, {"measurement": "binding signal", "setting": "[20]", "value": "8.79 upbm affinity estimate (log intensity, higher = more binding, comparable within an allelic series)"}, {"measurement": "binding signal", "setting": "[21]", "value": "11.7 upbm affinity estimate (log intensity, higher = more binding, comparable within an allelic series)"}]}
{"sequence": "ATTAATCG", "values": [{"measurement": "binding signal", "setting": "[1]", "value": "13 upbm affinity estimate (log intensity, higher = more binding, comparable within an allelic series)"}, {"measurement": "binding signal", "setting": "[22]", "value": "11.6 upbm affinity estimate (log intensity, higher = more binding, comparable within an allelic series)"}, {"measurement": "binding signal", "setting": "[23]", "value": "10.5 upbm affinity estimate (log intensity, higher = more binding, comparable within an allelic series)"}, {"measurement": "binding signal", "setting": "[24]", "value": "12.5 upbm affinity estimate (log intensity, higher = more binding, comparable within an allelic series)"}, {"measurement": "binding signal", "setting": "[5]", "value": "11.6 upbm affinity estimate (log intensity, higher = more binding, comparable within an allelic series)"}, {"measurement": "binding signal", "setting": "[25]", "value": "11.4 upbm affinity estimate (log intensity, higher = more binding, comparable within an allelic series)"}, {"measurement": "binding signal", "setting": "[26]", "value": "12.2 upbm affinity estimate (log intensity, higher = more binding, comparable within an allelic series)"}, {"measurement": "binding signal", "setting": "[27]", "value": "11.9 upbm affinity estimate (log intensity, higher = more binding, comparable within an allelic series)"}, {"measurement": "binding signal", "setting": "[7]", "value": "13.7 upbm affinity estimate (log intensity, higher = more binding, comparable within an allelic series)"}, {"measurement": "binding signal", "setting": "[10]", "value": "12 upbm affinity estimate (log intensity, higher = more binding, comparable within an allelic series)"}, {"measurement": "binding signal", "setting": "[28]", "value": "10.5 upbm affinity estimate (log intensity, higher = more binding, comparable within an allelic series)"}, {"measurement": "binding signal", "setting": "[29]", "value": "13.6 upbm affinity estimate (log intensity, higher = more binding, comparable within an allelic series)"}, {"measurement": "binding signal", "setting": "[13]", "value": "11.1 upbm affinity estimate (log intensity, higher = more binding, comparable within an allelic series)"}, {"measurement": "binding signal", "setting": "[18]", "value": "10.7 upbm affinity estimate (log intensity, higher = more binding, comparable within an allelic series)"}, {"measurement": "binding signal", "setting": "[30]", "value": "11.2 upbm affinity estimate (log intensity, higher = more binding, comparable within an allelic series)"}]}
